Measured values: PubChem BioAssay (NCATS)
Values joined by “and” are separate entries in the source; they are usually repeats but may differ in a detail not shown here. Equal entries are not always repeated. Results filed as inconclusive are left out. Active and inactive are the calls of the source. Calls follow the shape of the dose curve; as a rule, active = well fitted inhibition curve with a large enough effect; inconclusive = small, poorly fitted or top-dose-only effect; inactive = flat fitted curve, though single readings scatter.

assay: Primary qHTS for inhibitors of nuclear receptor binding SET domain protein 2 (NSD2) in an isogenic RCH-ACV NSD2 p.E1099K mutant (9B) (AID 1645876); settings: RCH-ACV (leukaemia line) NSD2 E1099K (9B) viability, CellTiter-Glo, 72 h; series mostly up to 44.9 µM; activity change, negative = viability loss: at the top concentration; also: nearly all actives have a fitted effect of over 70% in size
% is scaled to controls: 0 for no effect and ±100 for the full control effect; potency is read from the fitted curve at half-maximal effect.

SMILES | outcome | Potency | activity change, negative = viability loss
C#CCNCc1cc2cc(OCc3ccccc3)ccc2[nH]1 | inactive | – | –
CN(C)C(=O)NC1(c2ccccc2)CCN(CCC[C@]2(c3ccc(Cl)c(Cl)c3)CCCN(C(=O)c3ccccc3)C2)CC1 | – | 3.25 µM (active) | –
COc1cc(F)c(C(C)C)cc1-c1ccc(C(F)(F)F)cc1CN1C(=O)OC(c2cc(C(F)(F)F)cc(C(F)(F)F)c2)C1C (stereo not drawn) | – | – | -0.439% (inactive)
CCn1c(=O)c(-c2ccc(Cl)cc2Cl)cc2cnc(Nc3ccc(N4CCNCC4)c(F)c3)nc21 | – | 290 nM (active) and 662 nM (active) | –
Cc1cn2cc(C(=O)N(C)CCO)cc(NC3CCOc4cccc(C)c43)c2n1 (stereo not drawn) | – | – | -7.53% (inactive)
C[C@@H](NC(=O)c1ccc(C#Cc2cccc(F)c2)cn1)C(C)(C)O | – | – | -21.9% (inactive)
Cc1cc(C(=O)Nc2cc(Nc3ccc4c(/C=C/c5ccccn5)n[nH]c4c3)ccc2F)n(C)n1 | – | 7.28 µM (active) and 7.42 µM (active) | –
Cc1cc(OCCCS(C)(=O)=O)cc(C)c1-c1cccc(COc2ccc3c(c2)OCC3CC(=O)O)c1 (stereo not drawn) | – | – | -25.2% (inactive)
CCN1CCN(Cc2ccc(C(=O)Nc3ccc(C)c(Oc4ccc5c(c4)CC(=O)N5)c3)cc2C(F)(F)F)CC1 | – | 16.3 µM (active) | –
COc1cc(CCc2cc(NC(=O)c3ccc(N4CC(C)NC(C)C4)cc3)n[nH]2)cc(OC)c1 (stereo not drawn) | – | 9.16 µM (active) | –
O=C(CCl)Nc1cccc(NC2=NS(=O)(=O)c3ccccc32)c1 | – | 9.34 µM (active) | –
CCCC(Nc1nc(-c2ccc(NC(=O)NCC)c(OC)c2)ncc1C)c1cccnc1 (stereo not drawn) | – | 0.183 µM (active) | –
O=C(NCCCCN1CCN(c2cccc(Cl)c2Cl)CC1)c1cc2ccccc2s1 | – | 20.5 µM (active) | –
